From PubChem BioAssay
Compounds with a hit are over-represented: about 11% of the library has one in this group of screens.
JMJD2A Tudor inh = inhibitors of human JMJD2A Tudor domain; AlphaScreen JMJD2A-Tudor / H3K4me3 peptide binding; 390,000 compounds, 4.4% hits; Potency, µM (titrated, usually from 114 µM), hits mostly inhibitors; also: nearly all actives have a fitted effect of over 50% in size
G9a inh = G9a (human) methyltransferase inhibition; Q96KQ7; G9a H3K9 monomethylation, AlphaScreen, 2 h; Potency, µM (doses to about 102 µM), hits mostly inhibitors; 350,000 compounds, 8.8% hits; AID 504332; also: nearly all actives have a fitted effect of over 75% in size
Target sequence (Q96KQ7 913-1193 limits assumed): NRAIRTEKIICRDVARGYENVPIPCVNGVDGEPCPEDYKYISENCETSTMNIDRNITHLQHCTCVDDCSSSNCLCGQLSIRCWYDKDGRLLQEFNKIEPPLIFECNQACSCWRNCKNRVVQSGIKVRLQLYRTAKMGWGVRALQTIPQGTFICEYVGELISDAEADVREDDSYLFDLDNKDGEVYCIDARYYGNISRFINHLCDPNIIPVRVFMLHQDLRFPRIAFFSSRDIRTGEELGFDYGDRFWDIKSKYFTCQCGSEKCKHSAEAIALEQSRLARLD
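Compounds were preincubated with 20 nM G9a for 15 min, after which biotinylated H3K9 peptide (500 nM) and SAM (20 uM) started a 2 h room-temperature reaction. Monomethylated product was quantified by antibody-based AlphaScreen chemiluminescence.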
BAZ2B inh = inhibitors of human BAZ2B bromodomain. Q9UIF8. AlphaScreen BAZ2B-H3K14Ac peptide displacement. Potency, µM (highest dose often 114 µM), usual class: inhibitors. 360,000 compounds, 4.4% hits; also: nearly all actives have a fitted effect of over 60% in size
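AlphaScreen displacement of biotin-H3(5-23)K14Ac peptide (50 nM final) from BAZ2B (50 nM final) in PBS pH 7.4, 0.01% Tween-20; complex preformed 30 min RT, then compounds (top 110 uM) 30 min RT, beads 20 min dark.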
L3MBTL1 inh = inhibitors of human L3MBTL1; Q9Y468; AlphaScreen L3MBTL1–H3K9me1 peptide binding; Potency, µM (doses to about 57.1 µM), hits mostly inhibitors; 230,000 compounds, 0.66% hits; also: nearly all actives have a fitted effect of over 60% in size
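Read-out is AlphaScreen signal from streptavidin donor and nickel chelate acceptor beads (10 ug/mL final each) bridging L3MBTL1 (50 nM) and biotinylated K9-monomethylated H3(1-15) peptide (75 nM), after 30 min compound exposure at room temperature.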
HP1b chromo inh = HP1-beta chromodomain-methylated histone interaction inhibition. P83916. AlphaScreen HP1-beta / biotin-H3K9me3 peptide binding. Potency, µM (series often up to 114 µM), hits mostly inhibitors. 390,000 compounds, 0.56% hits; also: nearly all actives have a fitted effect of over 70% in size
Target sequence (P83916 whole entry, looked up): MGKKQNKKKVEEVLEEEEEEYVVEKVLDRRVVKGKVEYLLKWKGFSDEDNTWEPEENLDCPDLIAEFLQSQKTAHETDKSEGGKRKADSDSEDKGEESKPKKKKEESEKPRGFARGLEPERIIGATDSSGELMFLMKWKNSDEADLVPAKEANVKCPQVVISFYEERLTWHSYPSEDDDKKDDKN
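Compound inhibition of the preformed complex between 50 nM HP1-beta and 50 nM biotinylated H3K9me3 peptide was read by AlphaScreen. Buffer was PBS pH 7.4 with 0.01% Tween-20. Incubations ran 30 min at room temperature, with 10 ug/mL donor/acceptor beads.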
Numbers stand for hits; ! = not confirmed by another sample; [ ] = dose if it differs, or a comment. Calls follow the shape of the dose curve; as a rule, active = well fitted inhibition curve with a large enough effect; inconclusive = small, poorly fitted or top-dose-only effect; inactive = no such curve, though single readings can be large or run the other way.

For CCOc1ccc2c(c1)[C@@H]1C=CC[C@@H]1[C@H](c1ccccc1Cl)N2 the results were JMJD2A Tudor inh 45µM, G9a inh 11µM, BAZ2B inh 28µM and HP1b chromo inh inconclusive.
COc1ccc(OC)c(S(=O)(=O)N2CCN(S(=O)(=O)c3ccc4c(c3)OCCO4)CC2)c1 was read as JMJD2A Tudor inh inactive.
For CC1=C(C(=O)OCc2ccccc2)C(c2ccccc2Cl)NC(=O)N1CCCCCC(=O)O (centres undefined) the results were JMJD2A Tudor inh inactive, G9a inh 79.4µM, BAZ2B inh inactive, L3MBTL1 inh inactive and HP1b chromo inh inactive.
`COc1cc(-c2nc(Cn3nnc(C(=O)Nc4cccc(Cl)c4)c3C)c(C)o2)cc(OC)c1OC` gave JMJD2A Tudor inh inactive, G9a inh inactive, BAZ2B inh inactive and HP1b chromo inh inactive.
CCS(=O)(=O)n1nc(-c2ccc(Cl)cc2)nc1SCc1ccccc1 was read as JMJD2A Tudor inh 40µM, G9a inh 7.1µM, BAZ2B inh inactive, L3MBTL1 inh inactive and HP1b chromo inh inactive.
Screening CCCn1c2ccccc2c2cnn(CC(=O)NCCCN3C(C)CCCC3C)c(=O)c21 (centres undefined) returned JMJD2A Tudor inh inactive, G9a inh inactive, BAZ2B inh inactive and HP1b chromo inh inactive.
Screening O=C(NCc1ccc2c(c1)OCO2)c1cccc(C(=O)NCc2ccc3c(c2)OCO3)c1 returned JMJD2A Tudor inh inactive, G9a inh inactive, L3MBTL1 inh inactive and HP1b chromo inh inactive.
For Cn1c(C(=O)N2CCN(Cc3ccccc3)CC2)cc2c(=O)n(C)c3ccccc3c21 the results were JMJD2A Tudor inh inconclusive, G9a inh 45µM, BAZ2B inh inactive and HP1b chromo inh inactive.
`Cc1ccccc1NC(=O)c1ccc2c(O)c(S(=O)(=O)c3ccccc3)c(=O)[nH]c2c1` gave JMJD2A Tudor inh inactive, G9a inh 50.1µM!, BAZ2B inh inconclusive and HP1b chromo inh inactive.
For O=[N+]([O-])c1ccc(S(=O)(=O)Nc2ccc3c(c2)OCCO3)cc1 the results were JMJD2A Tudor inh inconclusive, G9a inh 40µM, BAZ2B inh inconclusive, L3MBTL1 inh inactive and HP1b chromo inh inactive.
Screening O=C(CSC1=Nc2ccccc2N=C(c2ccc(F)cc2)C1)Nc1cc(F)ccc1F returned JMJD2A Tudor inh inactive, G9a inh inactive, BAZ2B inh inactive and HP1b chromo inh inactive.
Screening COc1cc2c(cc1O)CCC1C2CC[C@]2(C)[C@@H](O)CC[C@@H]12 (some centres undefined) returned G9a inh 39.8µM.
O=C(c1ccccc1)N1CCN(CC(O)COc2cccc3ccccc23)CC1 (centres undefined) was read as JMJD2A Tudor inh inactive, G9a inh inactive[0.501 µM], BAZ2B inh inactive, L3MBTL1 inh inactive[2.29 µM] and HP1b chromo inh inactive.
For Cc1[nH]c(=S)n(CC2CCCO2)c1C (centres undefined) the results were JMJD2A Tudor inh 28.2µM, G9a inh inconclusive, BAZ2B inh inactive, L3MBTL1 inh inactive and HP1b chromo inh inactive.
`O=C(O)CSCC(=O)Nc1ccc(-c2nc3ccccc3s2)cc1` gave JMJD2A Tudor inh inactive, G9a inh 44.7µM, BAZ2B inh inactive, L3MBTL1 inh inactive and HP1b chromo inh inactive.
Screening O=C(c1ccccc1)c1cccs1 returned JMJD2A Tudor inh inactive, G9a inh inactive, BAZ2B inh inactive and HP1b chromo inh inactive.
Screening CC(=O)OC1CC[C@]2(C)C(CC(OC(C)=O)[C@@]3(C)C4=CC(=O)OC(c5ccoc5)[C@]4(C)CCC23)C1(C)C (some centres undefined) returned G9a inh inactive[2.33 µM].
C[C@@H]1NC(=O)[C@H](CCCN=C(N)N)NC(=O)c2cc([N+](=O)[O-])cc(I)c2OCC[C@@H](C(N)=O)NC1=O was read as G9a inh 32µM, BAZ2B inh inconclusive and L3MBTL1 inh inactive.
Cc1ccc(/C(O)=C2\C(=O)C(=O)N(C)C2c2ccc(F)cc2)cc1 (centres undefined) was read as JMJD2A Tudor inh inactive, G9a inh inactive, BAZ2B inh inactive, L3MBTL1 inh inactive and HP1b chromo inh inactive.
Screening CCCCCOCC1CC(C/C(C)=N/Nc2nc(-c3ccccc3)cs2)C(=O)O1 (centres undefined) returned JMJD2A Tudor inh inconclusive, G9a inh 39.8µM, BAZ2B inh inconclusive, L3MBTL1 inh inactive and HP1b chromo inh inactive.
CN(CCO)c1ccc(C(C(=O)c2ccccc2)c2ccc(N(C)CCO)cc2)cc1 was read as JMJD2A Tudor inh 45µM, G9a inh inactive[2.33 µM], BAZ2B inh 45µM, L3MBTL1 inh inconclusive and HP1b chromo inh inconclusive.
Screening CCOc1ccc(CCNC(=O)Cn2nc(CC)n3c(cc4sccc43)c2=O)cc1 returned JMJD2A Tudor inh inactive, G9a inh inactive, BAZ2B inh inactive and HP1b chromo inh inactive.
For CC(C)OCCCN1C(=O)c2[nH]nc(-c3ccccc3O)c2C1c1ccc(OCc2ccccc2)cc1 (centres undefined) the results were JMJD2A Tudor inh inconclusive, G9a inh inactive, BAZ2B inh inactive and HP1b chromo inh inactive.
For O=C(COc1ccccc1Cl)Nc1nnc(S(=O)(=O)N2CCCCCC2)s1 the results were JMJD2A Tudor inh inactive, G9a inh 56µM!, BAZ2B inh inactive, L3MBTL1 inh inactive and HP1b chromo inh inactive.
CCOc1ccc(S(=O)(=O)Nc2cc(Sc3ncn[nH]3)c3oc(=O)sc3c2)cc1 was read as G9a inh 31.6µM, BAZ2B inh inconclusive and L3MBTL1 inh inactive.
`O=C(NC(=S)N(Cc1ccccc1)c1ccccn1)C1CC1` gave JMJD2A Tudor inh inactive, G9a inh 14µM, BAZ2B inh inactive, L3MBTL1 inh inactive and HP1b chromo inh inactive.
`CCOc1cc(C2C(C(=O)Nc3ccccc3)=C(C)Nc3ncnn32)cc(Br)c1O` (centres undefined) gave JMJD2A Tudor inh inconclusive, G9a inh 10µM, BAZ2B inh 79µM and HP1b chromo inh inactive.
CCC(=O)Nc1nnc(-c2ccc(Cl)s2)o1 was read as JMJD2A Tudor inh inactive, G9a inh inactive and HP1b chromo inh inactive.
Screening Cc1ccc(C2c3c(oc4cc(C)c(C)cc4c3=O)C(=O)N2CCCN2CCOCC2)cc1 (centres undefined) returned JMJD2A Tudor inh inactive, G9a inh 39.8µM, BAZ2B inh inactive, L3MBTL1 inh inactive and HP1b chromo inh inactive.
Clc1ccc2c(N3CCOCC3)ccnc2c1 was read as JMJD2A Tudor inh inactive, G9a inh inactive, BAZ2B inh inactive, L3MBTL1 inh inactive and HP1b chromo inh inactive.
Screening Cc1ccc(NC(=O)C2CCCN(S(=O)(=O)c3c(C)n[nH]c3C)C2)cc1C (centres undefined) returned JMJD2A Tudor inh inactive, G9a inh inactive and HP1b chromo inh inactive.
For CCOc1ccc2nc(NC(=O)Nc3ccccc3)sc2c1 the results were JMJD2A Tudor inh inactive, G9a inh inactive, BAZ2B inh inactive and HP1b chromo inh inactive.
For COc1ccc2c(c1)c(C(=O)CN1CCN(Cc3ccccc3)CC1)c(C)n2C the results were JMJD2A Tudor inh inactive, BAZ2B inh inactive, L3MBTL1 inh inactive and HP1b chromo inh inactive.
